Results published in PubChem BioAssay AID1671190 (National Center for Advancing Translational Sciences (NCATS), 2021).
Several values for one entry are separate records, joined by “and”; a condition that tells them apart may be missing. Equal values may be shown once. About 6,100 (1.1%) of roughly 580,000 compounds were called active. Not shown: some 15% with an inconclusive outcome. This is one part of a sample in which actives are shown more often than they occur. A number with no mark means an inactive call. Calls come from the whole dose curve; as a rule, active = well fitted inhibition curve with a large enough effect; inconclusive = small, poorly fitted or top-dose-only effect, or another doubt; inactive = no such curve, though single readings can be large or run the other way.

Molecular target: Polyunsaturated fatty acid lipoxygenase ALOX12 (Homo sapiens) (UniProt P18054)
Sequence (P18054 whole entry, looked up): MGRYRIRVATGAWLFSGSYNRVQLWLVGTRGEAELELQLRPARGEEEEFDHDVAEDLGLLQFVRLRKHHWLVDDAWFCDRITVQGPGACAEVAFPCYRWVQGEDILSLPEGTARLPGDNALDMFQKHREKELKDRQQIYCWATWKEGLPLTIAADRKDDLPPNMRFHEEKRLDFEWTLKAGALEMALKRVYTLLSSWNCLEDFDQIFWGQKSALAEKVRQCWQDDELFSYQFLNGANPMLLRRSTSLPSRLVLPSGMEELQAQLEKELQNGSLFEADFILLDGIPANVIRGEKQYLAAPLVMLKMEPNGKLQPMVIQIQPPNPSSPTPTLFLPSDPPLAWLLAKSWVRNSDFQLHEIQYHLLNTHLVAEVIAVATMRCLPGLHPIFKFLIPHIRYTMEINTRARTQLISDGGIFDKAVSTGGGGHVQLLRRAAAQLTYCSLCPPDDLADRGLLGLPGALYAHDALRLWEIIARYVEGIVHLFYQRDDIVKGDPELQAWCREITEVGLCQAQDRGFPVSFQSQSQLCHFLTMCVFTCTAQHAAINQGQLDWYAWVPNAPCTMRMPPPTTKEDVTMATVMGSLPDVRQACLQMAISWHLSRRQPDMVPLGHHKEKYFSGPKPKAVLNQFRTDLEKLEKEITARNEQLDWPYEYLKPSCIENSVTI
Assay: Primary qHTS assay for inhibitors of human arachidonate 12S-lipoxygenase (ALOX12): Round 2
Conditions: purified 12hLO, xylenol orange hydroperoxide absorbance; series mostly up to 108 µM; activity change, negative = inhibition: at the top concentration
Procedure, shortened: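 Purified human 12hLO (150 nM final) in 25 mM Hepes, 0.01% Triton X-100, pH 7.0 was preincubated 15 min at room temperature with compound. Then 40 uM arachidonic acid was added, 30 min. Hydroperoxide was read by Fe-XO absorbance ratio 573/405 nm.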
% is set by controls: 0 for no effect and ±100 for the full control effect; potency is the fitted concentration of half-maximal effect.

Compound | activity change, negative = inhibition | Potency
Cc1ccc(C2CC(=O)C3=C(C2)OC(N)=C(C#N)C32C(=O)Nc3ccccc32)cc1 (centres undefined) | 6.42% | 
Cc1ccc(NC2(C#N)C(=O)Nc3ccccc32)cc1 (centres undefined) | 0% | 
CCCCCC1CCC(C(=O)Oc2ccc(C#N)cc2)CC1 (centres undefined) | 1.66% | 
Cc1ccc(NC(=O)c2n[nH]c(=O)c3ccccc23)c(C)c1 | -13.1% | 
O=C(Cc1ccccc1F)NC(c1ccc2c(c1)CCC2)c1cccs1 (centres undefined) | -26.6% | 
Cn1c(=O)c2c(nc(NCc3ccccc3)n2Cc2cccc(F)c2)n(C)c1=O | 9.35% | 
O=S(=O)(NCCc1nnc2ccc(SCc3ccc(Cl)cc3Cl)nn12)c1ccccc1 | -19.8% | 
N#Cc1cccc(-c2ccc3ncnc(NCc4cccs4)c3c2)c1 |  | 50.1 µM (active)
O=C1c2ccccc2C(=O)N1CCCCCCN1C(=O)c2ccccc2C1=O |  | 35.5 µM (active)
CN(C)c1ccc(NC(=O)Cn2cnc3c2c(=O)n(C)c(=O)n3C)cc1 | -22.3% | 
CCOc1ccc(CNS(=O)(=O)c2ccc(-c3ccc(=O)[nH]n3)o2)cc1 | 1.93% | 
O=C(Nc1ccc(Cl)nc1)c1ccc2cc[nH]c2n1 | 5.64% [at 12.5 µM] and 1.76% [at 12.5 µM] | 
Cc1nn(C)c2nc(C(C)C)cc(C(=O)N3CCN(c4ncccn4)CC3)c12 | 43.9% | 
O=C(NCc1ccccn1)C1CCN(C(=O)c2ccc(C(F)(F)F)cc2)CC1 | -3.02% | 
CCN1CCN(c2cc3nc(C)n(Cc4ccccc4)c(=O)c3cc2NC(=O)c2ccccc2F)CC1 | -8.8% | 
O=C(CCN1CCCCC1)Nc1ccc(F)c(F)c1 | 4.59% | 
Cc1ccc(-n2nnnc2SCc2ncc(-c3ccccc3)o2)cc1 | 40.5% | 
O=C(O)c1ccc(CSc2ccc(Cl)cc2Cl)cc1 | -47.7% | 
COc1ccc(C(=O)CSc2n[nH]c(N)n2)cc1 | 0% | 
O=C(COc1ncnc2ccccc12)Nc1cc(F)ccc1F | 1.32% | 
Cc1cc(NC(=O)CCN2CCN(Cc3ccccc3)CC2)ccc1Br |  | 3.16 µM (active)
CCOc1cc2cc(C(=O)c3cc(C)ccc3O)cnc2cc1OCC | -39.3% | 
Cc1ccccc1S(=O)(=O)N1CCCC(CCC(=O)NCC2CCCCC2)C1 (centres undefined) | 16.3% | 
CC(OC(=O)c1cc2cc(F)ccc2s1)C(=O)N1CCNC1=O (centres undefined) | -13.9% | 
CCc1ccc(N/C(N)=N/c2nc(C)cc(C)n2)cc1 | -18.2% | 

Compound | activity change, negative = inhibition | Potency
COc1ccc(C(=O)NC(=S)NNC(=O)c2c(-c3ccccc3)noc2C)cc1 |  | 35.5 µM (active)
NS(=O)(=O)c1ccc2nc(NC(=O)COc3ccccc3)sc2c1 | 2.54% | 
Cc1nc2cc(NC(=O)C3CC(=O)N(CC4CC4)C3)ccc2o1 (centres undefined) | 0.248% | 
COc1ccc(C(=O)NC[C@@H]2C=C(C)[C@H](Cc3nnc(-c4cncn4C)o3)C[C@H]2C(C)C)cc1 | 5.16% | 
Fc1ccc(/C=N/N=C/c2ccc(F)cc2F)c(F)c1 | 61.1% | 
O=C(CSc1nc2ccccc2nc1N1CCCCC1)Nc1cccc(Br)c1 | 56.1% | 
COc1ccc(-c2c(C)c3ccc(OCC(=O)OC(C)(C)C)cc3oc2=O)cc1OC | 16.1% | 
N#C/C(=C/c1ccco1)c1nc2ccccc2[nH]1 |  | 39.8 µM (active)
O=C(OCc1cn([C@@H]2C[C@H](c3ccc(Cl)cc3)N(Cc3cccs3)C[C@H]2O)nn1)c1ccccc1 | -2.55% | 
COc1cc(/C=C/c2ccc(/C=C/c3cc(OC)c(OC)c(OC)c3)cc2)cc(OC)c1OC | 6.7% | 
COC(=O)CNC(=O)c1cccc(C(F)(F)F)c1 | 5.28% | 
O=C(CCn1ccc(=O)[nH]c1=O)N[C@@H]1COCC[C@@H]1OCc1ccccc1 | 19.4% | 
O=C(Cc1cccc(Cl)c1)N1CCC(c2nn(-c3ccc(Cl)cc3)c(=O)[nH]2)CC1 |  | 20 µM (active)
CCCc1noc(-c2ccn3c(CNC(=O)c4ccc(N(C)C)cc4)nnc3c2)n1 |  | 44.7 µM (active)
Cc1ccccc1-c1cc(C(=O)NCCN2CCNC2=O)c2c(c1)N(C)CCO2 | 1.66% [at 176 µM] | 
COC(=O)c1ccc(/C=C2\Oc3cc(OS(C)(=O)=O)cc(C)c3C2=O)cc1 | -17.5% | 
O=C(/C=C/c1cccc(F)c1)c1cc2ccccc2oc1=O | -24.6% | 
O=[N+]([O-])c1ccccc1CN1C[C@H](O)C[C@H]1c1nc(-c2ccc(F)cc2)no1 |  | 39.8 µM (active)
Cc1cc(/C=N/NC(N)=O)c(C)n1C1CCCCC1 | 6.3% | 
COC(=O)c1ccc2nc(-c3cccc(Br)c3)c(Cc3ccc(OC)cc3C)n2c1 |  | 7.94 µM (active)
CNC(=O)c1ccc(-c2nc(CN3CCN(C(=O)Nc4ccc(C)c(C)c4)CC3)c(C)o2)cc1 | 8.91% | 
CC(Sc1ccc(Cl)cc1)C(=O)NCCC(=O)N1CCCC1 (centres undefined) | -3.96% | 
Cc1ccc2cccc(NC(=O)c3ccccc3C)c2n1 | 20.4% | 
C=CC(=O)c1ccc2ccccc2c1 |  | 17.8 µM (active)
